Here are results for 34 compounds from PubChem BioAssay (EPA / NIEHS).

Results filed as inconclusive are left out. Activity calls are given as the source filed them. The calls were made as follows: active = hit-call score of the fitted dose curve at least 0.9, where 1 is the maximum; inconclusive = response in the unintended direction; inactive = score below 0.9.

Read-out in this assay: organic anion transporter (SLCO1B1), SLCO1B1 (gene 10599)
Put plainly: CLD_SLCO1B1_6hr: CellzDirect (CLD) Gene Expression Assay for organic anion transporter (SLCO1B1) at 6 hours (AID 2283668).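 Also: active means mRNA induction above DMSO baseline.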 Here is the method:
CLD_6hr is a cell-based, multiplexed-readout assay that uses hepatocyte, a human liver primary cell, with measurements taken at 6 hours after chemical dosing in a 96-well plate.CLD_SLCO1B1_6hr is one of 16 assay component(s) measured or calculated from the CLD_6hr assay. It is designed to make measurements of mRNA induction, a form of inducible reporter, as detected with chemiluminescence signals by Quantitative Nuclease Protection Assay (qNPA) technology.Data from the assay component CLD_SLCO1B1_6hr was analyzed at the endpoint, CLD_SLCO1B1_6hr, in the positive analysis fitting direction relative to DMSO as the negative control and baseline of activity. Using a type of inducible reporter, gain-of-signal activity can be used to understand changes in the reporter gene as they relate to the gene SLCO1B1. Furthermore, this assay endpoint can be referred to as a primary readout. To generalize the intended target to other relatable targets, this assay endpoint is annotated to the transporter intended target family, where subfamily is organic anion transporter.
Human hepatocyte cultures were treated daily for two consecutive days with fresh dosing solutions containing appropriate concentrations of the 320 ToxCast chemicals (chemical identities were blinded to CellzDirect and other ToxCast collaborators), vehicle control (0.2% DMSO), and positive control inducers as summarized in Table 1. Due to the large number of treatment groups and chemicals examined, the ToxCast chemicals were divided into two groups (spanning two independent cultures of hepatocytes from separate donor preparations (Hu778: ToxCast plates 1 and 2; Hu776: ToxCast plates 3 and 4). Each preparation of human hepatocyte cultures was treated with respective vehicle control, medium only control, set of six positive controls/reference chemicals for the five hepatic receptor pathways, and a subset of eight of the ToxCast chemicals (indoxacarb, pyrithiobac-sodium, norflurazon, cyhalofop-butyl, methomyl, thiram, acetochlor, and propiconazole). These replicate data, coupled with internal replicates designed within the blinded ToxCast chemical library, provided additional data to evaluate interindividual differences between hepatocyte preparations and their potential impact on chemical profiles.Cell morphology and integrity were evaluated using phase-contrast microscopy as an indicator of hepatocyte cell health (Tyson & Green, 1987). Cultures for each treatment group (i.e., media, vehicle [0.2% DMSO], positive control inducers [multiple concentrations], and the ToxCast chemicals [multiple concentrations]) were observed and cell morphology was assessed relative to vehicle control cultures at each harvest time point (0, 6, 24, or 48 h). […] Images were evaluated at the conclusion of the study to assess changes in cell integrity and account for the effects of chemical exposure on uncharacteristic changes in concentration-dependent gene expression profiles. The results from these determinations of apparent cytotoxicity were annotated (yes/no) alongside the corresponding qNPA data for reference.At the conclusion of each treatment period, hepatocyte cultures (96-well) were washed with 1 volume of HBSS, lysed by addition of 25 ul ArrayPlate lysis buffer (HTG, Tucson, AZ), and 70 ul/well of Denaturation Oil, denatured by incubation at 95C for 10 min, and frozen at approximately -70C until analysis by nuclease protection assay (qNPA) (Roberts et al., 2007). For qNPA analysis, cell lysates were thawed at 50C for approximately 30 min, qNPA probes were added, and samples were incubated at 95C for 10 min to begin the detection process by denaturing the target RNA, dissociating the duplexes and secondary structure hybridization. At the conclusion of the hybridization period, S1 nuclease reagent was added to each sample to digest all nonprotected nucleotides at 50C for 60-90 min. […]
For the compound `CO/C=C(/C(=O)OC)c1ccccc1Oc1cc(Oc2ccccc2C#N)ncn1`, the outcome was inactive.
Turning to `O=C(O)c1nc(Cl)ccc1Cl`, the compound was classed as inactive.
As for `CN(C)C(=S)SSC(=S)N(C)C`, the entry is “inactive”; as for `Cc1c(F)c(F)c(COC(=O)C2C(/C=C(\Cl)C(F)(F)F)C2(C)C)c(F)c1F` (centres undefined), “inactive”.
As to `CCCCC(CC)COC(=O)c1ccccc1C(=O)OCC(CC)CCCC` (centres undefined), the compound was called inactive.
As for `Cc1ccc(-c2c(Cl)nc(C#N)n2S(=O)(=O)N(C)C)cc1`, the entry is “inactive”.
For `CCCCNC(=O)OCC#CI` the value was “inactive”; for `CCCCNC(=O)n1c(NC(=O)OC)nc2ccccc21`, “inactive”; for `CCCCOC(=O)c1ccccc1C(=O)OCCCC`, “inactive”.
For `OC(c1ccc(Cl)cc1)(c1cncnc1)c1ccccc1Cl` (centres undefined) the value was “inactive”; for `CCNc1nc(Cl)nc(NC(C)C)n1`, “inactive”.
As to `COc1cnc(OC)n2nc(NS(=O)(=O)c3c(OCC(F)F)cccc3C(F)(F)F)nc12`, the compound was called inactive.
For `COC(=O)C=C(C)OP(=O)(OC)OC` the value was “inactive”; for `CCOc1cc(Oc2ccc(C(F)(F)F)cc2Cl)ccc1[N+](=O)[O-]`, “inactive”; for `COC(=O)c1ccccc1C(=O)OC`, “inactive”.
For `CCNc1nc(Cl)nc(NCC)n1` the value was “inactive”; for `C=CCC1=C(C)[C@@H](OC(=O)[C@@H]2[C@@H](C=C(C)C)C2(C)C)CC1=O`, “inactive”; for `CCc1nn(C)c(C(=O)NCc2ccc(C(C)(C)C)cc2)c1Cl`, “inactive”.
For `CC(C)(C)c1ccc(CSc2cnn(C(C)(C)C)c(=O)c2Cl)cc1` the value was “inactive”; for `CCOC(=O)CC(SP(=S)(OC)OC)C(=O)OCC` (centres undefined), “inactive”.
`COC(=O)C(C)Oc1ccc(Oc2ccc(Cl)cc2Cl)cc1` (centres undefined): the result was inactive.
For `COP(=S)(OC)Oc1nc(Cl)c(Cl)cc1Cl` the value was “inactive”.
As for `CCCN(CCC)c1c([N+](=O)[O-])cc(S(N)(=O)=O)cc1[N+](=O)[O-]`, the entry is “inactive”.
For `Oc1ccccc1-c1ccccc1` the value was “inactive”.
With `CCON=C(CC)C1=C(O)CC(c2c(C)cc(C)cc2C)CC1=O` (centres undefined), the compound was classed as inactive.
For `CC1COC(Cn2cncn2)(c2ccc(Oc3ccc(Cl)cc3)cc2Cl)O1` (centres undefined) the value was “inactive”; for `COc1nc(NC(C)C)nc(NC(C)C)n1`, “inactive”; for `COc1nc(C)nc(NC(=O)NS(=O)(=O)c2ccccc2Cl)n1`, “inactive”.
For `COP(N)(=O)SC` (centres undefined) the value was “inactive”.
As to `N#Cc1cc(Br)c(O)c(Br)c1`, the outcome was inactive.
For `CC(C)C1(C)N=C(c2nc3ccccc3cc2C(=O)O)NC1=O` (centres undefined) the value was “inactive”.
For `COC(=O)N(OC)c1ccccc1COc1ccn(-c2ccc(Cl)cc2)n1` the value was “inactive”; for `COc1nc(C)nc(NC(=O)NS(=O)(=O)c2ccccc2CCC(F)(F)F)n1`, “inactive”; for `C=CCC1=C(C)C(OC(=O)C2C(C=C(C)C)C2(C)C)CC1=O` (centres undefined), “inactive”.
